Unmarked numbers belong to inactive results. Results filed as inconclusive are left out. Entries that show only a call come without a potency. The source made the active and inactive calls. Calls follow the shape of the dose curve; as a rule, active = well fitted curve in the direction sought with a large enough effect; inconclusive = small, poorly fitted or top-dose-only effect, or another doubt; inactive = no such curve, though single readings can be large; an effect the other way counts as inactive or inconclusive. Where a SMILES comes first, the peptide text is derived from it. [ ]: non-standard residue; d: D form.
Key:
[1] = target: Glutathione peroxidase 1 (Homo sapiens) (UniProt P07203); test: Primary qHTS Assay for Inhibitors of Recombinant Selenoprotein Glutathione Peroxidase 1 (GPX1) (AID 1845191); also: nearly all actives have a fitted effect of over 65% in size
Summary of the method: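 GR-coupled readout: NADPH consumption tracked by fluorescence, ex 340/em 450 nm, at t=0 and after 15 min at RT. Final mix 10 nM GPX1, 1 mM GSH, 0.5 mM CHP, 0.5 mM NADPH, 100 nM GR, 0.01% BSA, following 30 min enzyme–compound preincubation.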

[2] = target: Phospholipid hydroperoxide glutathione peroxidase GPX4 (Homo sapiens) (UniProt P36969); test: Primary qHTS Assay for Inhibitors of Recombinant Selenoprotein Glutathione Peroxidase 4 (GPX4) (AID 1845192); also: nearly all actives have a fitted effect of over 65% in size; as to activity change, negative = inhibition: series mostly up to about 50 µM
Summary of the method: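 Steps: GPX4 plus compound, 30 min RT; add GR/GSH/NADPH master mix; start with cumene hydroperoxide; read 340/450 nm fluorescence at 0 and 15 min. Finals were 200 nM GPX4, 1 mM GSH, 0.5 mM CHP, 0.5 mM NADPH, 100 nM GR.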

[3] = target: Luciferin 4-monooxygenase (Photinus pyralis) (UniProt P08659); test: Primary firefly luciferase (FLuc) qHTS assay for identification of artifact compounds. (AID 1845220); also: nearly all actives have a fitted effect of over 60% in size; as to activity change, negative = inhibition: series mostly up to about 54 µM
Summary of the method: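 D-luciferin and ATP (10 uM each, final) in Tris acetate buffer pH 7.6 were incubated with compounds for 15 min at room temperature. The reaction was started with 10 nM Photinus pyralis luciferase and luminescence read after 5 min. Percent inhibition was fitted to a 4-parameter Hill equation.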

[4] = Primary fluorescence-based thiol-reactive (MSTI) qHTS assay for identification of artifact compounds. (AID 1845221); also: nearly all actives have a fitted effect of over 65% in size; also: potency is read from the fitted curve at half-maximal effect;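 as to activity change, negative = thiol reactive: series mostly up to about 54 µM; thiol-reactive compounds lower the probe fluorescence signal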
Summary of the method: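 In PBS pH 7.4 with 2% DMSO, each compound met 4 uM MSTI for one hour at ambient temperature, shielded from light, before fluorescence detection.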

[5] = system: Nanoluciferase (engineered Oplophorus gracilirostris luciferase); test: Primary Nanoluciferase (NLuc) qHTS assay for identification of artifact compounds. (AID 1845222); also: series mostly up to about 54 µM
Summary of the method: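 Diluted conditioned medium from NLuc-expressing S16 cells treated with compounds for 15 min at room temperature, then Nano-Glo substrate added; luminescence read after 5 min. Percent inhibition versus no-enzyme and DMSO controls fitted to 4-parameter Hill equation.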

Sequence of Glutathione peroxidase 1 (Homo sapiens) (P07203 whole entry, looked up): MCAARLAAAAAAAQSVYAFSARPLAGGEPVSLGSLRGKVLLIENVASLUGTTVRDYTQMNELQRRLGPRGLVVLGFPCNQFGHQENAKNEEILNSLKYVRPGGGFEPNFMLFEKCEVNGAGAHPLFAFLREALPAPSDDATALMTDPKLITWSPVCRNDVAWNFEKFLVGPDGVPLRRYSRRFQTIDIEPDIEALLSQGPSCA
Sequence of Phospholipid hydroperoxide glutathione peroxidase GPX4 (Homo sapiens) (P36969 whole entry, looked up): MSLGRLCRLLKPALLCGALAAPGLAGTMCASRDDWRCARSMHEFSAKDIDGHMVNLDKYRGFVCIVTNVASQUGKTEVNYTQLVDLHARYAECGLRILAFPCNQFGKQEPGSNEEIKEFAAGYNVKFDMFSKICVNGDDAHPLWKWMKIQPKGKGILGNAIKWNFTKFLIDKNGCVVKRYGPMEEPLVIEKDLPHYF

| Compound | Potency [1] | Potency [2] | Potency [3] | Potency [4] | Potency [5] | activity change, negative = inhibition [3] | activity change, negative = thiol reactive [4] | activity, negative = inhibition [5] |
| --- | --- | --- | --- | --- | --- | --- | --- | --- |
| CC1=C2C3OC(=O)C(C)C3(O)CCC2(C)CCC1=O (stereo not given) | inactive | inactive | inactive | 23.8 µM (active) | inactive | – | – | – |
| CC(C)C(=O)O[C@@H]1[C@@H](O)[C@@H](O[C@H]2O[C@H](CO)[C@@H](O)[C@H](O)[C@H]2O)O[C@H](CO)[C@H]1O | inactive | inactive | inactive | inactive | inactive | – | – | – |
| O=C(/C=C/c1ccc(O)cc1)OC[C@H]1O[C@@H](OC(=O)/C=C/c2ccccc2)[C@H](O)[C@@H](O)[C@@H]1O | inactive | inactive | inactive | 11.6 µM (active) | inactive | – | – | – |
| CC(=O)N[C@H](Cc1ccc(O)cc1)C(=O)N[C@H](CCCN=C(N)N)C(=O)N[C@H](Cc1ccccc1)C(N)=O (Ac-[dY]-[dR]-[dF]-NH2) | inactive | inactive | inactive | inactive | inactive | – | – | – |
| O=C(O)CCc1cccc(O[C@@H]2O[C@H](CO)[C@@H](O)[C@H](O)[C@H]2O)c1O | inactive | inactive | inactive | 8.26 µM (active) | inactive | – | – | – |
| OC[C@H]1O[C@@H](Oc2ccc3c(c2)OC[C@H]2c4cc5c(cc4O[C@@H]32)OCO5)[C@H](O)[C@@H](O)[C@@H]1O | inactive | inactive | inactive | inactive | inactive | – | – | – |
| Cc1cccc(-c2[nH]c(CNc3ccccc3F)nc2-c2ccc3ncnn3c2)n1 | inactive | inactive | inactive | inactive | inactive | – | – | – |
| CC/C=C\C[C@H]1C(=O)C=C[C@@H]1CCCCCCCC(=O)O | inactive | inactive | inactive | inactive | inactive | – | – | – |
| CCNC(=O)[C@@H]1CCCN1C(=O)[C@H](CCCN=C(N)N)NC(=O)[C@H](CC(C)C)NC(=O)[C@@H](C)NC(=O)[C@H](Cc1ccc(O)cc1)NC(=O)[C@H](CO)NC(=O)[C@H](Cc1c[nH]c2ccccc12)NC(=O)[C@H](Cc1cnc[nH]1)NC(=O)[C@@H]1CCC(=O)N1 | inactive | inactive | inactive | inactive | inactive | – | – | – |
| CCn1nnnc1NCc1ccc(C(C)C)cc1 | inactive | inactive | inactive | inactive | inactive | – | – | – |
| CC1(C)CCC(C)(C)c2cc([C@@H](O)C(=O)Nc3ccc(C(=O)O)cc3F)ccc21 | inactive | inactive | inactive | inactive | inactive | – | – | – |
| Cc1cc(Nc2ncc(Cl)c(Nc3ccccc3S(=O)(=O)C(C)C)n2)c(OC(C)C)cc1C1CCNCC1 | inactive | inactive | inactive | inactive | inactive | – | – | – |
| C=C1CCC2(OC1)OC1CC3C4CC=C5CC(O)CC(O[C@@H]6OC[C@@H](O)[C@H](O)[C@H]6O)C5(C)C4CCC3(C)C1(O)C2C (stereo not given in full) | inactive | inactive | inactive | inactive | inactive | – | – | – |
| CC1CCC2C(C)(C)C(O)CCC2(C)C12Cc1c(O)cc3c(c1O2)CN(C(CCC(N)=O)C(=O)O)C3=O (stereo not given) | inactive | inactive | inactive | inactive | inactive | – | – | – |
| C=C1[C@H]2[C@H](O[C@@H]3O[C@H](COC(=O)/C=C/c4cc(OC)c(O)c(OC)c4)[C@@H](O)[C@H](O)[C@H]3O)OC=C(C(=O)O)[C@H]2C[C@@H]1O | inactive | inactive | inactive | 7.07 µM (active) | inactive | – | – | – |
| CCC(CC)n1ccc2c(C(=O)NCc3c(C)cc(C)[nH]c3=O)cc(C#N)cc21 | inactive | inactive | inactive | inactive | inactive | – | – | – |
| CC1(CO)CC[C@]2(C(=O)O[C@@H]3O[C@H](CO)[C@@H](O)[C@H](O)[C@H]3O)CC[C@]3(C)C(=CCC4[C@@]5(C)CC[C@H](O[C@@H]6O[C@H](C(=O)O)[C@@H](O)[C@H](O)[C@H]6O)C(C)(C)C5CC[C@]43C)C2C1 (stereo not given in full) | inactive | inactive | – | – | – | -2.66% [at 11.6 µM] | -2.52% [at 11.5 µM] | 2.96% [at 11.6 µM] |
| COc1cc(C2OCC3C(c4ccc(OC5OC(CO)C(O)C(O)C5O)c(OC)c4)OCC23)ccc1O (stereo not given) | inactive | inactive | inactive | inactive | inactive | – | – | – |
| COC1=CC(=O)O[C@@H](/C=C/c2ccccc2)[C@@H]1O | inactive | inactive | inactive | inactive | inactive | – | – | – |
| O=c1ccn([C@@H]2O[C@H](CO)[C@@H](O)[C@H]2O)c(=O)[nH]1 | inactive | inactive | inactive | inactive | inactive | – | – | – |
| COc1cc(-c2cccc(O)c2)cc2c1OCO2 | inactive | inactive | inactive | 26.7 µM (active) | inactive | – | – | – |
| CC(=O)O[C@@H]1[C@H]2[C@@H](OC(=O)c3ccccc3)[C@@H](C)C[C@]2(O)[C@H](OC(C)=O)[C@@]2(C)[C@@H]3CC(C)(C)C(=O)[C@]3(OC(C)=O)C[C@@]12C | inactive | inactive | inactive | inactive | inactive | – | – | – |

Reference: PubChem BioAssay (NCATS)
